Assay outcomes from PubChem.
NS1 function inh: qHTS Assay for Inhibitors of Influenza NS1 Protein Function. hit rate 0.4% among 270,000. Potency, µM (top dose mostly 46.1 µM), for the others: at the highest dose activity, positive = more growth; calls by dose curve; also: potency is read from the fitted curve at half-maximal effect; actives are rising curves; nearly all actives have a fitted effect of over 50% in size
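Read-out: OD600 growth recovery of NS1-expressing budding yeast. Cells grown overnight at 30C in -URA glucose medium, washed, resuspended and diluted 1:100 in 2% galactose assay medium, pH 6.0. Same strain lacking NS1 served as positive control.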
Cycloheximide cs: Cycloheximide Counterscreen for Small Molecule Inhibitors of Shiga Toxin; cell reporter, cycloheximide protein synthesis inhibition counterscreen; max response, %; hit rate 12% among 300,000; in the data active = max response mostly above about 13%, no sharp cut-off; inactive = mostly below about 14%; also: read at 38.3 µM for the half of the compounds with a filed dose; 0% is about no effect
Pf growth 48h: Primary qHTS for delayed death inhibitors of the malarial parasite plastid, 48 hour incubation; P. falciparum luciferase growth in erythrocytes, 48 h; Potency, µM (highest dose often 28.7 µM), for inactives: top-dose activity change, negative = inhibition, actives largely listed as inhibitors; hit rate 5.9% among 310,000; also: potency is read from the fitted curve at half-maximal effect; % is scaled to controls: 0 for no effect and ±100 for the full control effect
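Read-out is firefly luciferase luminescence from an integrated reporter in P. falciparum, so falling signal marks reduced parasite growth. Infected erythrocytes were at 2% hematocrit and 0.1% parasitemia (final) in Albumax-supplemented RPMI 1640.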
Shiga toxin inh: A qHTS for Small Molecule Inhibitors of Shiga Toxin | Vero cells, Shiga toxin protein synthesis inhibition reporter | inhibition, % at 38.7 µM | hit rate 9.2% among 290,000 | AID 2315, 2010; in the data active = inhibition mostly above about 28%, no sharp cut-off; inactive = mostly below about 43%; also: 0% is about no effect
SARS PLpro yeast: qHTS of Yeast-based Assay for SARS-CoV PLP. hit rate 0.19% among 330,000. S. cerevisiae expressing SARS-CoV PLpro, growth rescue. Potency, µM (titrated, usually from 32.9 µM), inactives show top-dose activity, positive = growth rescue, hits mostly activators; calls by dose curve; also: potency is read from the fitted curve at half-maximal effect; 0% is about no effect; nearly all actives have a fitted effect of over 55% in size
Pf growth 96h: Primary qHTS for delayed death inhibitors of the malarial parasite plastid, 96 hour incubation; AID 504834, 2011; Potency, µM (top dose mostly 28.7 µM), without a hit: at the highest dose activity change, negative = inhibition, usual class: inhibitors; P. falciparum luciferase reporter growth, 96 h; hit rate 6.9% among 320,000; also: potency is read from the fitted curve at half-maximal effect; % is scaled to controls: 0 for no effect and ±100 for the full control effect
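Infected RBCs, 2% Hct / 0.05% parasitemia final; luciferase-reporter P. falciparum; cpd 96 h, 37 C, 5% CO2; luciferase detection reagent; luminescence.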
An asterisk follows results filed as active; ? = inconclusive; . = not tested or not shown; [ ] = remark or other dose. Compounds with a hit are over-represented: about 21% of the library has one in this group of screens. Unless noted, calls follow the shape of the dose curve; as a rule, active = well fitted inhibition curve with a large enough effect; inconclusive = small, poorly fitted or top-dose-only effect, or another doubt; inactive = no such curve, though single readings can be large or run the other way.

SMILES	NS1 function inh	Cycloheximide cs	Pf growth 48h	Shiga toxin inh	SARS PLpro yeast	Pf growth 96h
CCOc1ccccc1NC(=O)CSc1nnc(-c2ccccc2Cl)n1Cc1ccco1	-3%	5	?	-17	-3%	2%
CCN(CC)c1ccc(/C=N/Nc2cccc(C)c2)c(O)c1	9%	2	-4%	21	-5%	?
Clc1ccccc1Nc1nc(-c2ccncc2)nc2ccccc12	-6%	-5	13µM*	-14	-6%	?
N#CC(c1ccc(Cl)nn1)c1c(F)cccc1Cl (stereo unspecified)	3%	-1	-2%	-17	-1%	1%
O=C(OOC(=O)c1ccccc1)c1ccccc1	.	-7	-4%	-13	.	-11%
COc1ccc(C(=O)OCC(=O)c2c[nH]c3ccccc23)cc1OC	.	.	15µM*	.	4%	4.7µM*
O=C(/C=C/c1ccccc1[N+](=O)[O-])N1CCN(c2ccccc2F)CC1	-5%	13	-2%	25	0%	4%
Cc1ccc(Nc2nc(N)nc(CCl)n2)cc1	4%	75*	?	96*	0%	?
COC(=O)CSc1nc2c(c(-c3ccc(O)cc3)c1C#N)CCCC2	1%	-3	4%	-3	-2%	-23%
N/C(=N\OC(=O)c1ccc(Cl)c(Cl)c1)c1cccc(CSc2ccccn2)c1	3%	29*	56%	62*	1%	73%
CCc1ccccc1Nc1nc(N)nc(COC(=O)c2c(C)noc2C)n1	.	.	?	.	-4%	?
O=C(Nc1cc2c3c(c1)CC(=O)N3CCC2)c1ccccc1Br	.	.	-11%	.	-1%	49%
COC(=O)c1sc2nc(C)nc(SCC(=O)N3CCC(C(=O)O)CC3)c2c1C	?	-2	0%	20	3%	6%
CN(C)S(=O)(=O)c1cccc(NC(=O)c2cccc(S(=O)(=O)N3CCCCCC3)c2)c1	.	.	13µM*	.	1%	4.7µM*
CCOC(=O)c1sc2nc(C)nc(NC3CCC(O)CC3)c2c1C (stereo unspecified)	17%	-1	27%	-12	-2%	20%
Cc1[nH]c2ccc(C(=O)OC(C)C(=O)NC3CCCCC3C)cc2c1C (stereo unspecified)	.	.	4.7µM*	.	6%	?
Nc1nnc(SCC(=O)Nc2sc3c(c2C(=O)c2ccccc2)CCCC3)s1	7%	-1	-18%	-7	-13%	?
C=CCn1c(SCC(=O)/C(C#N)=C(\C)N)nc2sc(CC)cc2c1=O	-24%	7	?	18	1%	10µM*
CC1=C/C(=N\NC(=S)NCc2ccccc2)CC1	-2%	26*	?	56*	?	?
O=C(N/N=C/c1ccccc1)c1ccc(NC(=O)c2ccc(F)cc2)cc1	5%	49*	?	58*	-4%	-14%
COc1ccc(-c2cc(OC)c3c(C)oc(C)c3c(=O)c2)cc1OC	-7%	4	4.7µM*	16	-27%	29%
Cc1cccc(C)c1NC(=O)CSc1nc2ccccc2c(=O)[nH]1	-2%	-1	0%	-3	1%	0.41µM*
N#Cc1c(NC(=O)CSc2nc(-c3ccccc3)cc(C(F)(F)F)n2)sc2c1CCC2	-1%	-1	3%	-18	3%	31%
Cc1ccc(NS(=O)(=O)c2cccc([N+](=O)[O-])c2)nc1	.	5	?	13	-2%	12%
NC(=O)COc1ccccc1C1=NO[C@@](CC(=O)O)(C(=O)Nc2ccc3c(c2)OCCO3)C1	2%	19*	.	31	1%	5%
SMILES	NS1 function inh	Cycloheximide cs	Pf growth 48h	Shiga toxin inh	SARS PLpro yeast	Pf growth 96h
COc1cccc(C(=O)/C=C/c2ccc(N3CCCCC3)c([N+](=O)[O-])c2)c1	-2%	29*	?	60*	1%	-77%
O=C(N/N=C/c1ccccn1)c1cc(-c2ccc(Br)cc2)nc2ccccc12	-56%	-3	?	8	-1%	-15%
CCN1C(=S)SC(=O)C1=C1C=C(C)N(Cc2ccco2)C(C)=C1	-39%	55*	-7%	96*	7%	-24%
CC(C)c1cc(C(=O)N2CCCC(Nc3ccc(F)c(F)c3)C2)nc(N)n1 (stereo unspecified)	7%	-4	-2%	-15	1%	?
O=C(CSc1nnc(-c2ccc(C(F)(F)F)cn2)s1)c1ccccc1	0%	-3	4%	-7	1%	15%
COc1ccc(CCC(=O)N2CCN(c3ccc([N+](=O)[O-])cc3)CC2)cc1OC	-4%	1	0%	-3	0%	?
CCn1c(CNC(=O)COc2ccc(C(C)C)cc2)nnc1SCC(=O)NC1CCCCC1C (stereo unspecified)	2%	-4	12µM*	2	-6%	10µM*
Cc1cccc(N=C2NC(=O)/C(=C/c3cccn3C)S2)c1	-2%	27*	?	52*	-1%	?
Cc1ccc(CNCC(O)(c2ccccc2)c2ccccc2)cc1	-7%	15*	?	23	0%	?
CCOC(=O)CN(Cc1sccc1C)C(=O)Nc1ccc(OCC)cc1	-5%	-3	1%	-3	9%	?
CC(=O)c1ccccc1NC(=O)COC(=O)CN1C(=O)C2CCCCC2C1=O (stereo unspecified)	.	.	-24%	.	-1%	-22%
O=C(CN1CCCc2ccccc21)Nc1cccc(S(=O)(=O)N2CCOCC2)c1	.	.	?	.	2%	?
COc1ccc(NC(=O)CS(=O)(=O)Cc2ccccc2)c([N+](=O)[O-])c1	27%	11	10%	11	3%	15%
COc1ccc(S(=O)(=O)N2CCCC(C(=O)NC3CC3)C2)cc1OC (stereo unspecified)	.	.	?	.	-1%	1%
CCCn1c(SCC(=O)Nc2cc(Cl)ccc2Cl)n[nH]c1=O	.	-1	?	-2	-2%	1.2µM*
O=C(Nc1cccnc1)c1ccccc1O	-100%	21*	54%	58*	-11%	.
Cc1noc(C)c1C(=O)Nc1ccc(F)cc1	.	2	12%	-12	1%	20%
CCOCCCn1c(=NC(C)=O)c(C#N)cc2c(=O)n3cccc(C)c3nc21	2%	3	67%	-7	0%	?
CCOC(=O)C1=NN(c2ccc(Cl)cc2)C(=O)C1	0%	57*	63%	121*	-2%	3%
FC(F)(F)c1ccc(Nc2nnnc3ccccc23)cc1	.	21*	1.3µM*	36	4%	1.5µM*
O=C(Nc1ccc(F)cc1)c1cccc(N2C(=O)C3C4C=CC(C5CC45)C3C2=O)c1 (stereo unspecified)	-3%	-2	?	-7	.	?
CC1=NC(C#N)=C(C#N)NC(C)(C)C1	.	-5	?	4	-4%	-1%
O=C(CN1CCN(c2ccccc2O)CC1)Nc1ccccc1C(=O)NCCc1ccccc1	.	.	-84%	.	0%	0%
